Experimental data published in the supplement of paper PMC13380429.
Values without a mark were called inactive.

Test system: Vero E6 infected with SARS-CoV-2
Test: inhibition of SARS-CoV-2 cytopathic effect; higher = more antiviral protection, active = above 15
Conditions: 48 h

Compound | inhibition of SARS-CoV-2 cytopathic effect (1 nM) | inhibition of SARS-CoV-2 cytopathic effect (8.33 nM) | inhibition of SARS-CoV-2 cytopathic effect (100 nM) | inhibition of SARS-CoV-2 cytopathic effect (833.33 nM) | inhibition of SARS-CoV-2 cytopathic effect (10000 nM)
CCCCNc1c(C(=O)OCC)c(C)nc2c1cnn2CC [tracazolate] | -0.41% | 1.49% | -0.22% | -2.81% | -1.99%
COc1cc(SC)ccc1C(=O)N1CCC(Cc2ccccc2)CC1 | 4.96% | 7.9% | 8.76% | 9.01% | 7.35%
CC(C)C[C@H](NC(=O)CNC(=O)c1cc(Cl)ccc1Cl)B1OC(=O)C(CC(=O)O)(CC(=O)O)O1 [ixazomib-citrate] | 2.06% | 1.34% | 22.3% (active) | 29% (active) | 20.8% (active)
C=CCN1CC[C@]23CCCC[C@H]2[C@H]1Cc1ccc(O)cc13 [levallorphan] | -1.28% | 0.72% | -1.34% | -1.26% | -3.54%
CCCS(=O)(=O)Nc1ccc(F)c(C(=O)c2c[nH]c3ncc(Cl)cc23)c1F | 0.68% | 0.41% | -0.45% | 2.16% | 1.71%
O=C1NCN(c2ccccc2)C12CCN(CC1COc3ccccc3O1)CC2 (stereo not given) [spiroxatrine] | -0.76% | 0.74% | 1.03% | 0.28% | 0.38%
O=C(c1ccc(F)cc1)N1CCC[C@H](c2nc(-c3ccc(F)cc3)no2)C1 | -1.67% | -0.59% | -0.85% | 0.74% | 2.44%
CCNC(=O)CC[C@H](N)C(=O)O [L-theanine] | -2.94% | -3.55% | -3.29% | -0.63% | -0.81%
CCC(C/C=C/c1ccccc1)(c1ccccc1)N(C)CC1CC1 (stereo not given) [igmesine] | -0.08% | 0.01% | -2.22% | -1.63% | 6.93%
O=C1Nc2ccc(Cl)cc2[C@@](C#CC2CC2)(C(F)(F)F)O1 [efavirenz] | -5.64% | -1.07% | 0% | -0.49% | -1.92%
CO[C@@]12[C@H](COC(N)=O)C3=C(C(=O)C(C)=C(N)C3=O)N1C[C@@H]1N[C@@H]12 [mitomycin-C] | -6.42% | -2.65% | -0.38% | -1.53% | -5.17%
Nc1nc(=O)[nH]cc1F [flucytosine] | -1.58% | -2.1% | 0.5% | 2.44% | 1.48%
CCN(CC)Cc1cc(Nc2ccnc3cc(Cl)ccc23)ccc1O [amodiaquine] | 3.02% | 3.97% | 0.97% | -1.05% | 44.7% (active)
CC(C)(C)C(=O)OCOC(=O)[C@@H]1N2C(=O)[C@@H](/N=C/N3CCCCCC3)[C@H]2SC1(C)C [pivmecillinam] | 1.02% | 0.8% | -0.38% | -0.99% | 0.82%
CC(C)CC(N)=O [isovaleramide] | 1.36% | -1.79% | 1.18% | 0.06% | 0.19%
CC[C@@H]1C(=O)OC[C@@H]1Cc1cncn1C [pilocarpine] | 0.9% | 1.12% | 1.22% | 3.49% | 3.05%
COc1cccc(-c2cc(F)ccc2[C@H]2Cc3nc(N)nc(C)c3C(=O)N2)n1 | -0.35% | 0.26% | -1.38% | -0.51% | -10.9%
C[N+](C)(C)CCCCCCCCCC[N+](C)(C)C [decamethonium] | -3.35% | -4.24% | -5.16% | -3.23% | -1.94%
CN(C)C(=O)N[C@H]1CC[C@H](CCN2CCN(c3cccc(Cl)c3Cl)CC2)CC1 [cariprazine] | -2.57% | 1.1% | -0.14% | 3.01% | -3.84%
Clc1cccc(Nc2nnc(-c3ccccc3)c3ccccc23)c1 | 1.65% | 2.3% | 2.13% | 1.98% | 2.92%
O=C(NO)c1ccc(O)c(O)c1 [didox] | 1.58% | 0.68% | 1.83% | -2.16% | -2.13%
O=[N+]([O-])c1ccccc1S(=O)(=O)NCC1CCC(CNC[C@H]2CCc3ccccc3C2)CC1 (stereo not given in full) | 0.09% | 1.35% | -1.44% | -4.04% | 42.4% (active)
